Shown are actives, neighbours in structure and some others; about 6.8% of the full set was active somewhere.
Cy5 interf NS3h – Cy5 fluorescence interference, HCV helicase counter-screen; AID 720488; 16,000 tested, 6% active; Cy5-dT15 DNA with NS3h; actives lie on both sides; signal over control mean, under 1 quenches; fluorescence interference ratio at 100 µM;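 active = compound fluorescence over control fluorescence at most 0.8, a quencher, or at least a set upper limit, an enhancer; inactive = ratio between 0.8 and the set upper limit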
HCV NS3h FP – hepatitis C NS3 helicase inhibition, primary screen | NS3h Cy5-dT15 DNA binding, fluorescence polarization | inhibition, % at 100 µM | 16,000 tested, 1.6% active | AID 687043;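 active = inhibition above the average over every tested compound plus 3 SD, cut at about 40% in these data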
* hit, by the source's call.

SMILES	Cy5 interf NS3h	HCV NS3h FP
CC(C)(C)CC(C)(C)NC(=O)c1ccc2nccnc2c1	0.61*	4
COc1ccc(OC)c(-c2nc(-c3ccccc3)c(-c3cccs3)[nH]2)c1	0.92	10
COc1ccc(OC)c(C=C2C(=O)N(C)C(=S)N(C)C2=O)c1	0.94	-2
O=C(c1cnn2c1NC(c1ccco1)CC2C(F)(F)F)N1CCN(Cc2ccccc2)CC1 (stereo unspecified)	0.7*	5
O=C(O)c1ccc(C(=O)NCc2ccccc2)c(C(=O)O)c1	1	-8
Cc1cccc(N2C(=O)NC(=O)/C(=C/c3cc(Cl)c(O)c(Cl)c3)C2=O)c1	1	16
Cc1ccc(NC(=S)NC(=O)c2ccco2)c(C)c1	1	-5
O=C(CSCC(=O)Nc1ccccc1[N+](=O)[O-])Nc1ccc2ccccc2c1	0.99	8
COc1cc(C(=O)N2CCN(Cc3ccccc3)CC2)c([N+](=O)[O-])cc1OC	0.96	4
O=C1N/C(=N\N=C/c2ccccc2O)SC1Cc1ccccc1 (stereo unspecified)	1.1	-5
Cc1cc(C)n2nc(-c3cccc(F)c3)cc2n1	0.93	7
CC(=O)Nc1ccc(NC(=S)NC(NC(=O)c2ccc(C)cc2)C(Cl)(Cl)Cl)cc1 (stereo unspecified)	0.67*	6
CCCC(C)NC(=O)c1ccc(OC)c([N+](=O)[O-])c1 (stereo unspecified)	1	-3
COc1ccc(NC(=O)CN(c2ccc(Cl)cc2)S(=O)(=O)c2ccccc2)cc1	1	11
O=C(O)CCCN1C(=O)C(=O)C(=C(O)c2ccc(Cl)cc2)C1c1ccccc1 (stereo unspecified)	1.1	31
Cc1ccc(C=C2C(=O)N(C)C(=S)N(c3ccccc3)C2=O)s1	1.3*	20
O=C(NCc1cccs1)c1cnn2c1NC(c1ccc(Br)cc1)CC2C(F)(F)F (stereo unspecified)	0.49*	19
CCOC(=O)C1=C(c2ccccc2)N=c2s/c(=C\c3ccc(O)c(OC)c3)c(=O)n2C1c1ccc(OC)cc1 (stereo unspecified)	1	14
O=C(Cc1ccccc1)NC(c1ccco1)c1ccc2cccnc2c1O (stereo unspecified)	1	13
O=C(O)CN1C(=O)c2cccc3c(Br)ccc1c23	1	7
Cc1cccc(NC(=O)CSc2nc3ccc(C)cc3[nH]2)c1	0.65*	16
O=C(O)c1ccc(NC(=O)c2ccc(Cl)c([N+](=O)[O-])c2)cc1	0.9	10
O=C(COc1ccccc1Cl)Nc1c[nH]c(=O)[nH]c1=O	1.3*	-37
CN(C)c1ccc(C(C#N)(C#N)C2C(=O)c3ccccc3C2=O)cc1	0.91	2
CC1CCN(Cc2c(O)ccc3ccccc23)CC1	1	0
SMILES	Cy5 interf NS3h	HCV NS3h FP
CC(=O)C1=C(C)NC(C)=C(C(C)=O)C1c1ccc(-c2ccccc2[N+](=O)[O-])o1	0.83	14
O=c1cc(-c2ccccc2)nc2cc(-c3cccs3)[nH]n12	1.2	57*
COc1cccc2sc(NC(=O)/C=C/c3ccc([N+](=O)[O-])cc3)nc12	1.1	9
CC(C)C(=O)Nc1ccc(Br)cc1C(=O)O	0.97	-2
COc1ccc(C(=O)Nc2ccc3oc(-c4ccccc4Cl)nc3c2)cc1Br	0.93	14
Cc1c(NC(=O)/C=C/c2ccc(Br)cc2)c(=O)n(-c2ccccc2)n1C	1	2
C/C(=N/N=C1/NC(=O)C(C)S1)c1ccc(Br)cc1 (stereo unspecified)	1	11
CC1CCN(C(=O)COc2ccc(-c3ccccc3)cc2)CC1	0.67*	25
O=C(CN1C(=O)c2ccc([N+](=O)[O-])cc2C1=O)Nc1ccccc1C(=O)O	1	1
O=C(NCC1CCCO1)c1nc2nc(-c3ccccc3)cc(C(F)(F)F)n2n1 (stereo unspecified)	0.92	-2
Cc1ccc(-n2nc3ccc(NC(=O)c4ccco4)cc3n2)cc1	0.68*	14
COc1ccc(CC(=O)Nc2ccc(C)c(NC(=O)c3ccccc3)c2)cc1OC	0.97	-26
Cc1ccc(C(=O)Nc2nc3ccccc3n2Cc2ccccc2Cl)cc1	1	2
CCOc1cc(C=C2C(=O)NC(=S)N(CC)C2=O)ccc1O	0.9	32
O=C(NC(=S)Nc1ccc2oc(-c3cccc4ccccc34)nc2c1)c1ccco1	1	4
COc1ccc(/C=N\NC(=O)/C(=C\c2ccc3c(c2)OCO3)NC(=O)c2ccccc2)cc1Cl	1	4
CCc1ccc(/C=C2\C(=O)NN(c3ccccc3)C2=O)cc1	1	22
O=C(N/N=C\c1ccc[nH]1)c1ccccc1[N+](=O)[O-]	0.67*	15
CCOC(=O)c1ccc2nc(NC(=O)CSCC(=O)OCC(=O)c3ccc(Br)cc3)sc2c1	1	-5
CCOc1ccccc1NC(=O)CSc1nnc(C)s1	0.68*	0
Cc1ccc(/C=C2/C=C(c3ccc(Br)cc3)OC2=O)o1	0.68*	15
Cc1ccc(S(=O)(=O)N=C2C=CC(=O)C(Br)=C2)cc1	0.94	28
CCc1nnc(NS(=O)(=O)c2ccc(N/C=C/C(=O)c3ccc(OC)cc3OC)cc2)s1	0.99	12
COc1cc(C(=O)O)c(-n2c(C)ccc2C)cc1OC	1.4*	29
Cc1nnc(Nc2ccc3c(c2)ncn3C)c2ccccc12	1.2*	12
SMILES	Cy5 interf NS3h	HCV NS3h FP
O=C1NC(=S)S/C1=C/c1ccc(OCc2ccc(Cl)cc2)cc1	0.97	19
C=CCn1c(SCC(=O)O)nnc1-c1ccc(OC)cc1	1	-4
CCOC(=O)c1c(-c2ccc(C)cc2)csc1NC(=O)c1ccccc1F	1.1	7
COCC(O)CN1CCN(c2ccc([N+](=O)[O-])cc2Cl)CC1 (stereo unspecified)	0.99	-13
COc1ccc(N(CC(=O)Nc2ccc3ccccc3c2)S(C)(=O)=O)cc1	0.82	36
O=C(c1ccccc1F)N1CCN(c2cc(N3CCCCC3)c(F)cc2[N+](=O)[O-])CC1	1	-5
COc1cc(C2CC(C(F)(F)F)n3ncc(C(=O)N4CCN(Cc5ccccc5)CC4)c3N2)cc(OC)c1OC (stereo unspecified)	1	5
CC1=NN(C(=O)c2ccc(Cl)cc2)C(O)(c2cccnc2)C1 (stereo unspecified)	0.96	-4
Cc1cc(C)n(-c2nc(Nc3ccc(Br)cc3)nc(-n3nc(C)cc3C)n2)n1	0.97	19
CCN1C(=O)/C(=C\c2cccc(C(F)(F)F)c2)SC1=S	0.71*	10
CC12c3ccccc3C(c3ccccc31)C1C(=O)NNC(=O)C12 (stereo unspecified)	0.66*	11
CCc1ccc(N2CC(C(=O)Nc3ccc([N+](=O)[O-])cc3)CC2=O)cc1 (stereo unspecified)	1	13
CC1CCCN(C(=O)c2ccc(Cl)cc2)C1 (stereo unspecified)	1	2
Cc1ccc(C(=O)N/C(=C\c2cccc([N+](=O)[O-])c2)C(=O)Nc2ccc(C)cc2C)cc1	1.3*	6
O=C(Nc1cc(NC(=O)c2ccccc2)cc(C(=O)Nc2nccs2)c1)c1ccccc1	1	-1
CC(=O)c1ccc(N2C(=O)c3c(Cl)c(Cl)c(Cl)c(Cl)c3C2=O)cc1	0.7*	9
Cc1ccc(N=C2NC(=O)/C(=C/c3ccc(O)cc3)S2)cc1C	0.94	-4
Cc1ccc(C(=O)COc2cc(OCC(=O)c3ccc(C)cc3)c3c(C)cc(=O)oc3c2)cc1	0.66*	2
COc1ccc(C(=O)N2N=C3CC(C)(C)OCC3C2c2ccc(OC)cc2)cc1 (stereo unspecified)	0.96	3
CCN1C(=O)/C(=C/c2cccc(OC(=O)c3ccccc3I)c2)SC1=S	0.74*	15
